Assay results published in PubChem BioAssay (NCI).
“And” between values parts separate entries of the source, which are not always exact repeats. Equal values may be shown once. The panel holds about 83,000 compounds, 20% with a hit somewhere; the sample as a whole holds those more often.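 48-hour exposure, single concentration, 96-well plates; percent growth endpoint where 0 means no net growth. Active: below 10.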 The source made the active and inactive calls.

What was measured:
Test in all cases: NCI-60 one-dose screen, 48 h (100 = growth as untreated, 0 = no growth, -100 = all killed)
[1] = tested on: HCT-15 colon
[2] = tested on: SNB-75 CNS
[3] = tested on: SNB-19 CNS
[4] = tested on: U251 CNS
[5] = tested on: PC-3 prostate
[6] = tested on: SK-MEL-5 melanoma
[7] = tested on: UACC-62 melanoma
[8] = tested on: LOX IMVI melanoma
[9] = tested on: EKVX NSCLC
[10] = tested on: SN12C renal
[11] = tested on: UO-31 renal
[12] = tested on: ACHN renal
[13] = tested on: CAKI-1 renal
[14] = tested on: A498 renal
[15] = tested on: CCRF-CEM leukemia
[16] = tested on: MOLT-4 leukemia
[17] = tested on: SR leukemia
[18] = tested on: TK-10 renal; settings: 10 µM
[19] = tested on: HT29 colon; settings: 10 µM
[20] = tested on: SK-MEL-2 melanoma; settings: 10 µM

Measured: growth

O=Nc1ccc(Nc2ccccc2)cc1
active: [15]; 10 µM 2.09%
inactive: [1]; 10 µM 81.2% | [2]; 10 µM 80.4% | [3]; 10 µM 98.3% | [4]; 10 µM 87.8% | [5]; 10 µM 82.8% | [6]; 10 µM 87.9% | [7]; 10 µM 96.9% | [8]; 10 µM 23.5% | [9]; 10 µM 89.2% | [10]; 10 µM 95.6% | [11]; 10 µM 53.9% | [12]; 10 µM 41.5% | [13]; 10 µM 66.1% | [14]; 10 µM 87.2% | [16]; 10 µM unless noted 15% | [17]; 10 µM 28.2%

O=C(NC(=S)Nc1ccccn1)c1ccccc1
inactive: [1]; 10 µM 100% | [2]; 10 µM 74.8% | [3]; 10 µM 95.4% | [4]; 10 µM 94.9% | [5]; 10 µM 77.9% | [6]; 10 µM 93.3% | [7]; 10 µM 93.1% | [8]; 10 µM 94.9% | [9]; 10 µM 74.8% | [10]; 10 µM 97.1% | [11]; 10 µM 93.9% | [12]; 10 µM 95.1% | [13]; 10 µM 82% | [14]; 10 µM 70.5% | [15]; 10 µM 62.2% | [16]; 10 µM unless noted 93.1% | [17]; 10 µM 112%

O=C1c2cccc3cc([N+](=O)[O-])cc(c23)C(=O)N1CCN1CCCC1
inactive: [5]; 10 µM 14.4% | [9]; 10 µM 10.9%
active: [1]; 10 µM -7.27% | [2]; 10 µM -15.1% | [3]; 10 µM -0.129% | [4]; 10 µM -12.3% | [6]; 10 µM -88.6% | [7]; 10 µM -66.1% | [8]; 10 µM -65.9% | [10]; 10 µM -18.2% | [11]; 10 µM -42.8% | [18] -11.3% | [12]; 10 µM -57.9% | [13]; 10 µM -14% | [14]; 10 µM -64.4% | [15]; 10 µM -5.62% | [16]; 10 µM unless noted -17.9% | [17]; 10 µM -34.6%

CN(C)c1ccc(/C=C/c2ccnc3ccccc23)cc1N
inactive: [1]; 10 µM 59.5% | [2]; 10 µM 85.8% | [3]; 10 µM 80.2% | [4]; 10 µM 66.7% | [5]; 10 µM 60.4% | [6]; 10 µM 13.6% | [7]; 10 µM 63.3% | [8]; 10 µM 71.4% | [9]; 10 µM 52.5% | [10]; 10 µM 70.5% | [11]; 10 µM 45.5% | [12]; 10 µM 68.6% | [13]; 10 µM 60.9% | [14]; 10 µM 62.8% | [15]; 10 µM 44.3% | [16]; 10 µM unless noted 54.8% | [17]; 10 µM 41.4%

Cc1cc(C)c(N2C(=O)CC(Sc3ccccc3N)C2=O)c(C)c1 (stereo not given)
inactive: [1]; 10 µM 58% | [19] 66.2% | [2]; 10 µM 55.7% | [3]; 10 µM 83.1% | [4]; 10 µM 81.3% | [5]; 10 µM 68.4% | [7]; 10 µM 60.8% | [8]; 10 µM 69.9% | [9]; 10 µM 87.1% | [10]; 10 µM 90.4% | [11]; 10 µM 55.5% | [12]; 10 µM 87.7% | [13]; 10 µM 47.7% | [14]; 10 µM 54.2% | [15]; 10 µM 34.9% | [16]; 10 µM unless noted 76.5% | [17]; 10 µM 23.4%

CC(=O)O[C@H]1C(=O)[C@@]2(C)[C@H]([C@H](OC(=O)c3ccccc3)[C@]3(O)C[C@H](OC(=O)[C@H](O)[C@@H](NC(=O)c4ccccc4)c4ccccc4)C(C)=C1C3(C)C)[C@]1(OC(C)=O)CO[C@@H]1C[C@@H]2O
9.24% (active) and 39.3% (inactive): [11]; 10 µM
-26.2% (active) and 11.5% (inactive): [1]; 10 µM
-2.72% (active) and 12.2% (inactive): [17]; 10 µM
inactive: [1]; 0.01 µM 87.3% | [1]; 2.5 µM 13.2% | [1]; 5 µM 12.4% | [3]; 0.01 µM 30% | [3]; 2.5 µM 25.9% | [3]; 5 µM 30.1% | [3]; 10 µM 31.4% and 35.6% | [4]; 0.01 µM 27.9% | [4]; 2.5 µM 12.3% | [4]; 5 µM 13.9% | [4]; 10 µM 10.6% and 15.9% | [5]; 0.01 µM 25% | [5]; 2.5 µM 26.2% | [5]; 5 µM 34.7% | [6]; 0.01 µM 18% | [6]; 5 µM 17.5% | [6]; 10 µM 34.6% and 13% | [7]; 0.01 µM 24.9% | [7]; 2.5 µM 34.2% | [7]; 5 µM 40.3% | [7]; 10 µM 41.8% and 42.9% | [8]; 0.01 µM 35.4% | [8]; 5 µM 42.1% | [8]; 10 µM 35.1% and 42.3% | [9]; 0.01 µM 60.7% | [9]; 2.5 µM 35% | [9]; 5 µM 40.5% | [9]; 10 µM 47.1% and 41.5% | [10]; 0.01 µM 46.3% | [10]; 2.5 µM 25.5% | [10]; 5 µM 32% | [10]; 10 µM 55.6% and 33.2% | [11]; 0.01 µM 103% | [11]; 2.5 µM 42.6% | [11]; 5 µM 42.7% | [12]; 0.01 µM 95.3% | [12]; 2.5 µM 42.4% | [12]; 5 µM 44.8% | [12]; 10 µM 25.4% and 43.1% | [13]; 0.01 µM 93.4% | [13]; 2.5 µM 22.2% | [13]; 5 µM 23.1% | [13]; 10 µM 25.1% and 23.4% | [14]; 0.01 µM 61.7% | [14]; 2.5 µM 74.4% | [14]; 5 µM 96.2% | [14]; 10 µM 93.6% and 52.1% | [15]; 0.01 µM 11.7% | [16]; 0.01 µM 48.2% | [16]; 10 µM 22.8% | [17]; 0.01 µM 19.1%
-45.5% (active) and 37.3% (inactive): [5]; 10 µM
active: [2]; 0.01 µM -1.17% | [2]; 2.5 µM -28% | [2]; 5 µM -16.7% | [2]; 10 µM -38.5% and -19.3% | [6]; 2.5 µM 4.29% | [8]; 2.5 µM 9.12% | [15]; 2.5 µM 2.13% | [15]; 5 µM 5.52% | [15]; 10 µM 7.71% and 5.2% | [17]; 2.5 µM 7.15% | [17]; 5 µM 9.15%

Cc1cc(O)c2c(c1O)C(=O)C13C(=C2O)C(=O)C2C(O)C1C1C(O)C3C(=O)C3=C(O)c4c(O)cc(C)c(O)c4C(=O)C321 (stereo not given)
inactive: [1]; 10 µM 16.4% | [2]; 10 µM 20% | [4]; 10 µM 12.3% | [5]; 10 µM 10.3% | [9]; 10 µM 44.3% | [10]; 10 µM 12.7% | [11]; 10 µM 22.6% | [18] 22.3% | [12]; 10 µM 11.4% | [17]; 10 µM 12.6%
active: [3]; 10 µM 5.61% | [6]; 10 µM -74.9% | [7]; 10 µM -48.1% | [8]; 10 µM 7.97% | [13]; 10 µM -33.6% | [15]; 10 µM 4.16% | [16]; 10 µM unless noted 8.98%

CCC(C)(c1ccc(O)c(C)c1)c1ccc(O)c(C)c1
inactive: [1]; 10 µM 99.1% | [2]; 10 µM 64.8% | [3]; 10 µM 105% | [4]; 10 µM 94.4% | [5]; 10 µM 86.1% | [6]; 10 µM 95.2% | [7]; 10 µM 68.9% | [8]; 10 µM 104% | [20] 94.4% | [9]; 10 µM 82.5% | [10]; 10 µM 84.9% | [11]; 10 µM 76% | [12]; 10 µM 98.8% | [13]; 10 µM 62.1% | [14]; 10 µM 110% | [15]; 10 µM 89% | [16]; 10 µM unless noted 130% | [17]; 10 µM 113%

Nc1nc(N)c2cc(Sc3ccc4ccccc4c3)ccc2n1
active: [19] 9.75% | [17]; 10 µM -26.3%
inactive: [1]; 10 µM 22.6% | [2]; 10 µM 53.5% | [3]; 10 µM 35.7% | [4]; 10 µM 27.4% | [5]; 10 µM 35.6% | [6]; 10 µM 23.4% | [7]; 10 µM 27.3% | [8]; 10 µM 21% | [9]; 10 µM 38.2% | [10]; 10 µM 27.9% | [11]; 10 µM 22% | [12]; 10 µM 28.2% | [13]; 10 µM 17.3% | [14]; 10 µM 58.5% | [15]; 10 µM 38.2% | [16]; 10 µM unless noted 18.4%

O=S(=O)(c1cc(Cl)ccc1O)c1cc(Cl)ccc1O
inactive: [1]; 10 µM 94.2% | [2]; 10 µM 77.1% | [3]; 10 µM 91.8% | [4]; 10 µM 76.7% | [5]; 10 µM 80.6% | [6]; 10 µM 53.5% | [7]; 10 µM 31.1% | [8]; 10 µM 93.5% | [9]; 10 µM 100% | [10]; 10 µM 80.4% | [11]; 10 µM 71.8% | [12]; 10 µM 84.9% | [13]; 10 µM 92.1% | [14]; 10 µM 59.6% | [15]; 10 µM 76.2% | [16]; 10 µM unless noted 90.2% | [17]; 10 µM 84.6%

O=C1c2ccccc2CCC1(Br)Br
inactive: [19] 12% | [2]; 10 µM 56.6% | [3]; 10 µM 89.4% | [5]; 10 µM 54.5% | [7]; 10 µM 32.1% | [10]; 10 µM 28.3% | [11]; 10 µM 28% | [13]; 10 µM 18.7% | [14]; 10 µM 70.8%
active: [1]; 10 µM -57% | [12]; 10 µM -95.2% | [15]; 10 µM -22.2% | [16]; 10 µM unless noted -13.4% | [17]; 10 µM 0.0746%

S=P(N1CC1)(N1CC1)N1CC1
inactive: [1]; 10 µM 106% and 84.9% | [1]; 100 µM 57.5% | [2]; 10 µM 109% and 69% | [2]; 100 µM 43.2% | [3]; 10 µM 102% and 101% | [3]; 100 µM 37.3% | [4]; 10 µM 105% and 84.1% | [4]; 100 µM 43.7% | [5]; 10 µM 97.5% and 90.9% | [5]; 100 µM 52.7% | [6]; 10 µM 96.9% and 92.8% | [6]; 100 µM 48.6% | [7]; 10 µM 100% and 71.7% | [7]; 100 µM 37.1% | [8]; 10 µM 99.2% and 80.5% | [8]; 100 µM 33% | [9]; 10 µM 107% and 90.2% | [9]; 100 µM 101% | [10]; 10 µM 98.5% and 72.8% | [10]; 100 µM 44.1% | [11]; 10 µM 71.9% and 83.7% | [11]; 100 µM 39.1% | [12]; 10 µM 104% and 60.1% | [13]; 10 µM 91.6% and 47.4% | [14]; 10 µM 122% and 69.4% | [14]; 100 µM 67.8% | [15]; 10 µM 107% and 106% | [15]; 100 µM 21.4% | [16]; 10 µM 98.2% and 61.8% | [16]; 100 µM 22.6% | [17]; 10 µM 35.4% | [17]; 100 µM 22.6%
active: [12]; 100 µM 8.37% | [13]; 100 µM 2.65%
